In PubChem BioAssay (EPA / NIEHS):
Results filed as inconclusive are left out. The source made the active and inactive calls. The calls were made as follows: active = hit-call score of the fitted dose curve at least 0.9, where 1 is the maximum; inconclusive = response in the unintended direction; inactive = score below 0.9.

Columns and labels:
[1] = target: Cellular tumor antigen p53 (Homo sapiens) (UniProt P04637); assay: TOX21_p53_BLA_p2_ratio: Tox21 HCT-116 p53 Agonism Beta-lactamase Assay, Ratio, Phase 2 (AID 2283592)
Method in brief: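 DMSO-normalized, positive-direction endpoint derived from the 460 nm/530 nm FRET ratio in HCT116 p53 beta-lactamase reporter cells exposed 16 h at 37C and loaded with CCF4-AM for 2 h.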

[2] = TOX21_p53_BLA_p3_viability: Viability Assessment in the Tox21 HCT-116 p53 Agonism Beta-lactamase Assay, Phase 3 (AID 2283593);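 also: cells exposed to compound for 16 h before reading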
Method in brief: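 Cellular ATP was quantified by CellTiter-Glo luminescence, read after 30 min at room temperature. Beforehand, HCT116 cells (4000/well) received compound 5 h post-seeding, 217-fold diluted from DMSO, then incubated 16 h at 37C.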

[3] = TOX21_p53_BLA_p4_viability: Viability Assessment in the Tox21 HCT-116 p53 Agonism Beta-lactamase Assay, Phase 4 (AID 2283597);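 also: hits lower the luminescence signal meaning cytotoxicity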
Method in brief: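 In this multiplexed secondary endpoint, HCT116 cells (4000 per well, compound at 5 h, 16 h treatment) received CellTiter-Glo after the beta-lactamase read. Luminescence after 30 min RT reflects ATP, and falling signal marks cytotoxicity.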

[4] = target: Cellular tumor antigen p53 (Homo sapiens) (UniProt P04637); assay: TOX21_p53_BLA_p5_ratio: Tox21 HCT-116 p53 Agonism Beta-lactamase Assay, Ratio, Phase 5 (AID 2283599)
Method in brief: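 Beta-lactamase reporter ratio (blue 460 nm over green 530 nm, 405 nm excitation) after 2 h CCF4-AM loading, in HCT-116 cells exposed 16 h at 37 C to compounds pinned at 217-fold dilution. Increases relative to DMSO baseline scored.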

[5] = TOX21_p53_BLA_p5_viability: Viability Assessment in the Tox21 HCT-116 p53 Agonism Beta-lactamase Assay, Phase 5 (AID 2283600)
Method in brief: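 Here cell health was gauged by ATP levels in wells holding 4000 cells, each treated 16 h with DMSO-delivered compounds at 217-fold dilution; reduced luminescence marked toxicity.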

[6] = target: Cellular tumor antigen p53 (Homo sapiens) (UniProt P04637); assay: TOX21_p53_BLA_p4_ratio: Tox21 HCT-116 p53 Agonism Beta-lactamase Assay, Ratio, Phase 4 (AID 2283601)
Method in brief: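 Signal is the blue/green (460nm/530nm) ratio of cleaved versus uncleaved CCF4-AM substrate, read after 2 h substrate loading. Cells were HCT116 carrying the p53-responsive beta-lactamase reporter, dosed 16 h at 37C, 5% CO2; CellTiter-Glo measured in parallel.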

[7] = target: Cellular tumor antigen p53 (Homo sapiens) (UniProt P04637); assay: TOX21_p53_BLA_p3_ratio: Tox21 HCT-116 p53 Agonism Beta-lactamase Assay, Ratio, Phase 3 (AID 2283596)
Method in brief: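 Cells were seeded at 4000/well, rested 5 h at 37C, then dosed with DMSO compound solutions (217-fold dilution) for 16 h. CCF4-AM substrate was loaded for 2 h at room temperature, and the 460/530 nm emission ratio was fitted for gain of signal versus DMSO.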

[8] = TOX21_TR_RXR_BLA_Agonist_Followup_viability: Viability Assessment in the Tox21 Thyroid Hormone Receptor beta Retinoid X Receptor alpha (RXRa) Agonism Beta-lactamase (BLA) Follow-Up Assay (AID 2283970)
Method in brief: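 CellTiter-Glo ATP luciferase read-out of cell viability, multiplexed with the beta-lactamase reporter run. RXRa-bla HEK293T cells in charcoal-stripped serum medium were exposed 16 h at 37C; data fitted both directions relative to DMSO.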

Sequence of Cellular tumor antigen p53 (Homo sapiens) (P04637 whole entry, looked up): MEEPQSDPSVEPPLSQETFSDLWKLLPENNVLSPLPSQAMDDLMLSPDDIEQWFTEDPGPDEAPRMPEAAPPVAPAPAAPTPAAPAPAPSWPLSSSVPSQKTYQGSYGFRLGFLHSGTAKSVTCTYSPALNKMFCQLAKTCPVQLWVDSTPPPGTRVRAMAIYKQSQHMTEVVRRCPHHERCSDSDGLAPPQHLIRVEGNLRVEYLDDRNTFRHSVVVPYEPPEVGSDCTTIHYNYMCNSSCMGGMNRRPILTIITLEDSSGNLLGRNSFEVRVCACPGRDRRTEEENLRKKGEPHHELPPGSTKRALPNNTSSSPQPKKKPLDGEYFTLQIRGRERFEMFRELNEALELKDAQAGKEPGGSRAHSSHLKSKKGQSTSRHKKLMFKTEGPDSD

Compound | outcome [1] | outcome [2] | outcome [3] | outcome [4] | outcome [5] | outcome [6] | outcome [7] | outcome [8] | AC50 [3]
C=CC1CC2C=CC1C2 (stereo not given) | inactive | inactive | inactive | inactive | inactive | inactive | – | – | –
CC=C(C)C(=O)OCCC(C)CCC=C(C)C (stereo not given) | inactive | inactive | inactive | – | – | – | – | – | –
C=C(C)CC(C)(C)C | inactive | inactive | inactive | inactive | inactive | inactive | – | – | –
CC(C)CCCC(C)N (stereo not given) | inactive | inactive | inactive | inactive | inactive | inactive | – | – | –
Oc1ccc(Cl)c2c1CCC2 | inactive | inactive | inactive | inactive | inactive | inactive | – | – | –
CCOC(=O)C(C)C(C)=O (stereo not given) | inactive | inactive | inactive | inactive | inactive | inactive | – | – | –
O=C(Cl)c1ccc(F)c(Cl)c1 | inactive | inactive | inactive | – | – | – | – | – | –
CC1=CC(=O)CC(C)(C)C1(O)/C=C/C(C)=C\C(=O)O (stereo not given) | inactive | inactive | inactive | inactive | inactive | inactive | – | – | –
CC1(C)C(\C=C/C=C\C=C/C=C2/N(CCCCS(=O)(=O)O)c3ccc4ccccc4c3C2(C)C)=[N+](CCCCS(=O)(=O)[O-])c2ccc3ccccc3c21 | inactive | inactive | inactive | inactive | inactive | inactive | – | – | –
CCCCN(CCCC)C(=S)SSC(=S)N(CCCC)CCCC | inactive | inactive | inactive | inactive | inactive | – | – | – | –
O=C(O)c1ccccc1Nc1cc(Cl)ccc1C(=O)O | inactive | inactive | inactive | inactive | inactive | inactive | – | – | –
CC1=C(/C=C/C(C)=C\C=C\C(C)=C\C(=O)O)C(C)(C)CCC1 | inactive | inactive | – | – | – | inactive | inactive | inactive | –
CC(=O)N[C@@H](CCC(N)=O)C(=O)O | inactive | inactive | inactive | inactive | inactive | – | – | – | –
NS(=O)(=O)c1ccc(NC(=O)CCC(=O)O)cc1 | inactive | inactive | inactive | inactive | inactive | inactive | – | – | –
CCCCCC(=Cc1ccccc1)CO | inactive | inactive | inactive | inactive | inactive | – | – | – | –
Cc1ccc2nc(-c3ccc(N)cc3)sc2c1S(=O)(=O)O | inactive | inactive | inactive | inactive | – | inactive | – | – | –
Cc1ccc(O)c([N+](=O)[O-])c1 | inactive | inactive | inactive | – | – | – | – | – | –
COC[C@H](c1ccc(C(F)(F)F)cc1)N1CCN(C2(C)CCN(C(=O)c3c(C)ncnc3C)CC2)C[C@H]1C | inactive | inactive | inactive | inactive | inactive | inactive | – | – | –
CCCCCCCCCCCCCCCCN | inactive | inactive | inactive | inactive | inactive | inactive | – | – | –
Cc1cccc2sc(N)nc12 | inactive | inactive | inactive | inactive | inactive | inactive | – | – | –
C[C@@H](CN1CC(=O)NC(=O)C1)N1CC(=O)NC(=O)C1 | inactive | inactive | inactive | – | – | – | – | – | –
CC(=O)Nc1c(I)c(C(=O)O)c(I)c(N(C)C(C)=O)c1I | inactive | inactive | inactive | inactive | inactive | inactive | – | – | –
Fc1ccc([C@@H]2CCNC[C@H]2COc2ccc3c(c2)OCO3)cc1 | inactive | inactive | – | inactive | inactive | inactive | – | – | 37.4 µM (active)
CC(C)(C)S | inactive | inactive | inactive | inactive | inactive | – | – | – | –
CCNC(=O)C(C)OC(=O)Nc1ccccc1 (stereo not given) | inactive | inactive | inactive | – | – | – | – | – | –
CCCCCCCCCCCCCCCCCCCl | inactive | inactive | inactive | inactive | inactive | inactive | – | – | –
FC(F)(F)c1ccc(Cl)cc1Cl | inactive | inactive | inactive | inactive | – | inactive | – | – | –
OC(CCN1CCCCC1)(c1ccccc1)c1ccccc1 | inactive | inactive | inactive | inactive | inactive | inactive | – | – | –
CN(Cc1ccccc1)Cc1ccccc1 | inactive | inactive | inactive | inactive | – | inactive | – | – | –
CC[C@@H](C)[C@H](N)C(=O)O | inactive | inactive | – | – | – | inactive | inactive | – | –
